Tests used:
Assay in all cases: log2 ratio of Biotin-Ahx-Ub-VS probe labelling (fragment/DMSO); higher = less target engagement (more negative = stronger competition), active = hit call of the paper (q ≤ 0.05, log2 ratio ≤ -1)
Conditions in all cases: compound concentration: 200 uM; treatment time: 3 h
OTUD6B = biological target: T1, OTUD6B (UniProt Q8N6M0)
T1 sequence (whole entry): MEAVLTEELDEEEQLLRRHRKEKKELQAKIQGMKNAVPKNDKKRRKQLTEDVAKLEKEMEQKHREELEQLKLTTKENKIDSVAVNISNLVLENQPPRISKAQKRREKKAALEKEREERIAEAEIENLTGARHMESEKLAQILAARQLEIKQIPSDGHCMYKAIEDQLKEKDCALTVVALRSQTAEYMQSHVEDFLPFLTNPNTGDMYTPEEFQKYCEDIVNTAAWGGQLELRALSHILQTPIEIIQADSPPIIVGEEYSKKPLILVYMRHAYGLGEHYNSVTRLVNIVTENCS
Outline: (§1)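 In triplicate, 495 µg of HEK293T lysate per sample was incubated with fragment at 200 µM or vehicle for 3 h. Biotin-Ahx-Ub-VS was then added to 0.5 µM final for 1 h, and labelled DUBs were captured with NeutrAvidin, digested with LysC and trypsin, and measured by diaPASEF LC-MS/MS. Data are average log2 fragment/vehicle ratios by unpaired t-test from global-median-normalised Spectronaut label-free quantities, restricted to proteins with ≥2 unique peptides.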

OTUD7B = biological target: T2, OTUD7B (UniProt Q6GQQ9)
T2 sequence (whole entry): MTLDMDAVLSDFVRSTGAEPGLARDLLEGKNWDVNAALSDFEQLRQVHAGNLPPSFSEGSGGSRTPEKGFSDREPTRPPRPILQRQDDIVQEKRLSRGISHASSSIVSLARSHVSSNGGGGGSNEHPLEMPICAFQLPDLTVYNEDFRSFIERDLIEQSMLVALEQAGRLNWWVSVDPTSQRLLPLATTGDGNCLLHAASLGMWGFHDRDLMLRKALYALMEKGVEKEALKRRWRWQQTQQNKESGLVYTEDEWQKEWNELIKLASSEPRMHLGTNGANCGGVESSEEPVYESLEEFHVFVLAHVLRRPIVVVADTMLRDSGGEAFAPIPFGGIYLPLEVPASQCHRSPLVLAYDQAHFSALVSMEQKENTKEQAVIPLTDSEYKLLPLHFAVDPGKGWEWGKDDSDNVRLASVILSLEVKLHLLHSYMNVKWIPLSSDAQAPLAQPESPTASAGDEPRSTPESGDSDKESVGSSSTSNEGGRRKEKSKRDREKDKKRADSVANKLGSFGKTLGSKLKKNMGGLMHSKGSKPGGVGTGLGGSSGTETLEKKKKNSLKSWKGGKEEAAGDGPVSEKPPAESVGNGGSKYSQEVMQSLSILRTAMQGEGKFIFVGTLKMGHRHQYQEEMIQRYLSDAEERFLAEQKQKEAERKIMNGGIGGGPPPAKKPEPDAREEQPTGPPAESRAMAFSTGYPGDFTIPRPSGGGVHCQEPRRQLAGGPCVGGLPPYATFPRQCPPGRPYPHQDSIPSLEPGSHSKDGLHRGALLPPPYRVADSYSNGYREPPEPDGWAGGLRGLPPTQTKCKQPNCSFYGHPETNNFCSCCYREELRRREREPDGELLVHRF
Outline: as §1

PRPF8 = PRPF8 (UniProt Q6P2Q9)
Outline: as §1

PSMD7 = biological target: T3, PSMD7 (UniProt P51665)
T3 sequence (whole entry): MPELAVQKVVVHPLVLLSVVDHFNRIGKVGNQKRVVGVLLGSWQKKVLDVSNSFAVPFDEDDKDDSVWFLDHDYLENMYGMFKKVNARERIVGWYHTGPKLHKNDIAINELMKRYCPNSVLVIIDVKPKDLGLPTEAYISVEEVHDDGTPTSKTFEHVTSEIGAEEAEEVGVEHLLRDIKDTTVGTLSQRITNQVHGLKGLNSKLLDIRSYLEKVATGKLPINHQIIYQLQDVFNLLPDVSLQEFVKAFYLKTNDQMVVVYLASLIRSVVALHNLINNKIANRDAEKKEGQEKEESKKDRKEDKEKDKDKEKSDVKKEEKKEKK
Outline: as §1

UCHL1 = UCHL1 (UniProt P09936)
Outline: as §1

UCHL3 = biological target: T4, UCHL3 (UniProt P15374)
T4 sequence (whole entry): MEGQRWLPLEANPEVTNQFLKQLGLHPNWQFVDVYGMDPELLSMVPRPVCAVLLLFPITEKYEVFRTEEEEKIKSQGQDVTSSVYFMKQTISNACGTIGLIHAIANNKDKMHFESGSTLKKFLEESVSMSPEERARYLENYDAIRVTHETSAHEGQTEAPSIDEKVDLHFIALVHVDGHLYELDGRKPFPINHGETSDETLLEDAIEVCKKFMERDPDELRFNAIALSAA
Outline: as §1

UCHL5 = biological target: T5, UCHL5 (UniProt Q9Y5K5)
T5 sequence (whole entry): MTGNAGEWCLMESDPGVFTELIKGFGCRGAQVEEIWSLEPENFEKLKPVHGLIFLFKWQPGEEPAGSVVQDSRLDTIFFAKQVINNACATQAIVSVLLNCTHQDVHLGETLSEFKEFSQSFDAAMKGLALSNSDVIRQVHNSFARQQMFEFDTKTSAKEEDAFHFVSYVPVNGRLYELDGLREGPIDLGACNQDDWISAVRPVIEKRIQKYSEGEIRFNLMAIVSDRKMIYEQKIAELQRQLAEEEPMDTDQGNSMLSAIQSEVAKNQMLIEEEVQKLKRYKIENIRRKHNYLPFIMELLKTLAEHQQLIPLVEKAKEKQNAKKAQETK
Outline: as §1

USP10 = USP10 (UniProt Q14694)
Outline: as §1

USP15 = biological target: T6, USP15 (UniProt Q9Y4E8)
T6 sequence (whole entry): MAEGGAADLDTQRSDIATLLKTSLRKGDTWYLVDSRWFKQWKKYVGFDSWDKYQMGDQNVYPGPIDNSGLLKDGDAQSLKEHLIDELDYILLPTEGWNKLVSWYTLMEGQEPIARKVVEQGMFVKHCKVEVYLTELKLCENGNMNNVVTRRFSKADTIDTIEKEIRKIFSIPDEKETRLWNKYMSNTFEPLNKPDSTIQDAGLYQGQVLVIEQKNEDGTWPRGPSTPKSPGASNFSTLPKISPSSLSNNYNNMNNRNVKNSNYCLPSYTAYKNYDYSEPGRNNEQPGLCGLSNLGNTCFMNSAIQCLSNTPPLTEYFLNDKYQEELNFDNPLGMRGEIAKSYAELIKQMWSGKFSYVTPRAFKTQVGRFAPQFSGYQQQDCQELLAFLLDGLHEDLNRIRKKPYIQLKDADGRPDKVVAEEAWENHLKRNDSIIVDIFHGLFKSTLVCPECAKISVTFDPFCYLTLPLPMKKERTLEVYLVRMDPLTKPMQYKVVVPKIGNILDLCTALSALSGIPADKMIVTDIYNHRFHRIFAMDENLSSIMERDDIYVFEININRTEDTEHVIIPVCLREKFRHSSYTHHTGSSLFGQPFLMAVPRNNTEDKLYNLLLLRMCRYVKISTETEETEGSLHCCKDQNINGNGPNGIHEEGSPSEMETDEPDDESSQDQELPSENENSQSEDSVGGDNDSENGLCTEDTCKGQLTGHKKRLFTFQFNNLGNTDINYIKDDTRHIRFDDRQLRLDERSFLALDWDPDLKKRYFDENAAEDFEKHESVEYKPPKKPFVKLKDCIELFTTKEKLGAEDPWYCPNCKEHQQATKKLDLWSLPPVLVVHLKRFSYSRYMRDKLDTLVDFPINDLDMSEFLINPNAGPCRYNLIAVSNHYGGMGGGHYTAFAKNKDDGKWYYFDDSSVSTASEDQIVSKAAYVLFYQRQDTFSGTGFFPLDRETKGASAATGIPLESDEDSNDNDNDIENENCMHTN
Outline: as §1

USP16 = USP16 (UniProt Q9Y5T5)
Outline: as §1

Measured: log2 ratio of Biotin-Ahx-Ub-VS probe labelling

UCHL1, sequence (P09936 whole entry, looked up): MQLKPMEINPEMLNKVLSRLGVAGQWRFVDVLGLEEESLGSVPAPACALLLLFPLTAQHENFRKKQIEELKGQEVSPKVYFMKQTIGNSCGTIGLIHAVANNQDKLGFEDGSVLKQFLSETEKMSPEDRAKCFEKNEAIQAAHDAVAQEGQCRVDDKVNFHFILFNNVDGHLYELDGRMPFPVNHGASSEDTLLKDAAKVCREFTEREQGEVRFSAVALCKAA
USP16, sequence (Q9Y5T5 whole entry, looked up): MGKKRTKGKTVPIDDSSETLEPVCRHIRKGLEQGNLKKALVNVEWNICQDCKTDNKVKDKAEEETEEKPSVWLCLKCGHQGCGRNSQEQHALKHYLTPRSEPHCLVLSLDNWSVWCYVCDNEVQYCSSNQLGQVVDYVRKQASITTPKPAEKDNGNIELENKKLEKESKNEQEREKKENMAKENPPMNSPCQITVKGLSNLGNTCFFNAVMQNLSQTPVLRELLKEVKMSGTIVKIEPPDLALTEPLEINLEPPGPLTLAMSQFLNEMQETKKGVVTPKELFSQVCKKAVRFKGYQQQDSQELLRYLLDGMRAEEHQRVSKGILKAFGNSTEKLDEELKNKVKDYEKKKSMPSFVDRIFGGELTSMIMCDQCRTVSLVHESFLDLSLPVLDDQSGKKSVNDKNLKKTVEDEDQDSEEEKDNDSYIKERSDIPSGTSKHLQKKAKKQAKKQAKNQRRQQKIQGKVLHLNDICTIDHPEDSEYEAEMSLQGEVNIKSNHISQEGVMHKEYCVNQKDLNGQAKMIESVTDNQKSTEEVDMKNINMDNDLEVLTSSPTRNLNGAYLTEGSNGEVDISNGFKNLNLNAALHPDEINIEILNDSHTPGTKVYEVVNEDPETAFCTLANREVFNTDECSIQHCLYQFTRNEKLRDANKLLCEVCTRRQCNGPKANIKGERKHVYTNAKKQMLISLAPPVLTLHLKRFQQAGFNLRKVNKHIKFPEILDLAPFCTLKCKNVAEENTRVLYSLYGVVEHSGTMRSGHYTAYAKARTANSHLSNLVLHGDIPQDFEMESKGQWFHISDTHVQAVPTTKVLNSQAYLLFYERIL
USP10, sequence (Q14694 whole entry): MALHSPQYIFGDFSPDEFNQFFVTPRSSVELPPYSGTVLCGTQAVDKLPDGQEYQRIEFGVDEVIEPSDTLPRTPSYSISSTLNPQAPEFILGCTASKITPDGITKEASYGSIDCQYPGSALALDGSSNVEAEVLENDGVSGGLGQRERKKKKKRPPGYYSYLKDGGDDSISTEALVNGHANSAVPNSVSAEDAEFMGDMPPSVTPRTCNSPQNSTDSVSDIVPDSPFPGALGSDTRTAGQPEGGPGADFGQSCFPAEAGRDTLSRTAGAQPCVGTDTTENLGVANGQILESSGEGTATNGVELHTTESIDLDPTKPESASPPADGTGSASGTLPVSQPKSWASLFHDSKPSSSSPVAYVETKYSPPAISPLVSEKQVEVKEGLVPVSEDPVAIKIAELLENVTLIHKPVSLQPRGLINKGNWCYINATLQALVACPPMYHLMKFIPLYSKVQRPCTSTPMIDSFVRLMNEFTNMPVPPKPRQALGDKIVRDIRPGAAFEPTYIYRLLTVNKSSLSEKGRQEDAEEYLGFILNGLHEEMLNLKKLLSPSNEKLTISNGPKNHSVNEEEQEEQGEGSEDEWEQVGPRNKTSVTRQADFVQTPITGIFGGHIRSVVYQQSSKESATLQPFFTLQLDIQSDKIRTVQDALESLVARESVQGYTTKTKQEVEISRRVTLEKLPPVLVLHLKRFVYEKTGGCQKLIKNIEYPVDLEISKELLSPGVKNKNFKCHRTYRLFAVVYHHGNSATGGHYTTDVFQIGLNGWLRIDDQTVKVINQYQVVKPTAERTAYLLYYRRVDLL

Cc1cc(NC(=O)CCl)n(-c2ccccc2)n1
inactive: OTUD6B -0.0228 | OTUD7B -0.528 | PRPF8 0.173 | PSMD7 0.00596 | UCHL3 0.614 | UCHL5 -0.0207 | USP10 -0.234 | USP15 -0.2 | USP16 -0.321
active: UCHL1 -1.18

Source: the supplement of paper PMC11732987, “Enantioselective OTUD7B fragment discovery through chemoproteomics screening and high-throughput optimisation” (Communications Chemistry, 2025)
